# Test results: PubChem BioAssay (NCI)
# The panel holds about 83,000 compounds, 20% with a hit somewhere; the sample as a whole holds those more often.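 Compound tested at a single concentration for 48 hours in 96-well plates; a percent growth value below 10 was scored as active.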 Unmarked numbers belong to inactive results. The source made the active and inactive calls.
# What was measured:
# Assay in all cases: NCI-60 one-dose screen, 48 h (100 = growth as untreated, 0 = no growth, -100 = all killed)
# Conditions in all cases: 10 µM unless noted
# SR leukemia = tested on: SR leukemia
# RPMI-8226 leukemia = tested on: RPMI-8226 leukemia
# OVCAR-8 ovarian = tested on: OVCAR-8 ovarian
# OVCAR-5 ovarian = tested on: OVCAR-5 ovarian
# OVCAR-4 ovarian = tested on: OVCAR-4 ovarian
# SK-OV-3 ovarian = tested on: SK-OV-3 ovarian
# IGROV1 ovarian = tested on: IGROV1 ovarian
# OVCAR-3 ovarian = tested on: OVCAR-3 ovarian
# HS 578T breast = tested on: HS 578T breast
# NCI/ADR-RES ovarian = tested on: NCI/ADR-RES ovarian
# T-47D breast = tested on: T-47D breast
# BT-549 breast = tested on: BT-549 breast
# SW-620 colon = tested on: SW-620 colon
# HCT-116 colon = tested on: HCT-116 colon
# HCC-2998 colon = tested on: HCC-2998 colon
# KM12 colon = tested on: KM12 colon
# MDA-MB-435 melanoma = tested on: MDA-MB-435 melanoma
# MCF7 breast = tested on: MCF7 breast
Compound,growth (SR leukemia),growth (RPMI-8226 leukemia),growth (OVCAR-8 ovarian),growth (OVCAR-5 ovarian),growth (OVCAR-4 ovarian),growth (SK-OV-3 ovarian),growth (IGROV1 ovarian),growth (OVCAR-3 ovarian),growth (HS 578T breast),growth (NCI/ADR-RES ovarian),growth (T-47D breast),growth (BT-549 breast),growth (SW-620 colon),growth (HCT-116 colon),growth (HCC-2998 colon),growth (KM12 colon),growth (MDA-MB-435 melanoma),growth (MCF7 breast)
COc1cccc(-c2nn(-c3ccccc3)cc2-c2ccnc(NCCCNC(=O)Nc3ccc(Cl)c(Cl)c3)c2)c1,-32.8% (active),-2.49% (active),1.46% (active),54.4%,30.9%,22.2%,36.6%,29.5%,-26.1% (active),-20.3% (active),-15% (active),7.49% (active),12%,2.97% (active),-61.8% (active),-13.4% (active),–,–
COc1ccc(NC(=O)c2nc(-c3cc(OC)c(OC)c(OC)c3)n(-c3cccc4ccccc34)n2)cc1OC,33.1%,11.6%,52.5%,56.1%,45.5%,38.3%,22.9%,–,23.4%,35.2%,50.3%,46.3%,61.5%,25.9%,47.4%,41.3%,47.4%,26.2%
COc1cccc(-c2nn(-c3ccccc3)cc2-c2ccnc(NCCNC(=O)Nc3ccccc3)c2)c1,-10.6% (active),39.5%,38%,92.4%,53.9%,58%,65.4%,–,31.4%,34.8%,20.3%,–,71.9%,35.3%,39.1%,37.6%,42.9%,56.6%
COC(=O)[C@]12CC[C@@H](C)[C@H](C)[C@@H]1C1=CC[C@@H]3[C@@]4(C)C(C=O)=C[C@@](C)(COC(C)=O)C4=CC[C@@]3(C)[C@]1(C)CC2,-30.5% (active),-9.49% (active),13.2%,12.9%,17%,6.81% (active),12.9%,-67.3% (active),-12.9% (active),12.5%,-5.34% (active),–,-43.8% (active),-67.5% (active),-14.6% (active),2.7% (active),-0.255% (active),5.08% (active)
